In PubChem BioAssay AID1159580 (chemical genetic matrix, 2015):
Where “and” joins values, the source holds several entries; their conditions need not be identical. Equal entries are not always repeated. Hit rate of the full screen: of about 5,500 compounds, about 2,000 (36%) were called active. Roughly 18% stayed inconclusive and do not appear here. Cut-off read from the data, not from the text of the source: active = normalized growth mostly below about 0.91 (no sharp cut-off); inconclusive = no clear call, values can overlap the other calls; inactive = mostly above about 0.92. The list shows a part of the results.

Test: chemical genetic growth profiling, strain panel (AID 1159580);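 note: tested at 20 µM; growth read once vehicle control cultures reached saturation at 30 °C; 1 = growth at the plate median or of vehicle wells; lower values mean less growth of the strain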
Details: S. cerevisiae deletion strains, growth OD

Measured: normalized growth

NC[C@H](O)c1ccc(O)c(O)c1
inactive: locus YAL013W, strain DEP1, active compounds read low 1.01 | locus YAL021C, strain ccr4, active compounds read low 0.984 | locus YAL026C, strain drs2, active compounds read low 0.99 | locus YAL030W, strain snc1, active compounds read low 1.01 | locus YBL061C, strain skt5, active compounds read low 1.01 | locus YBR009C, strain hhf1, active compounds read low 1.01 | locus YBR021W, strain FUR4, active compounds read low 1.01 | locus YBR023C, strain chs3, active compounds read low 1.02 | locus YBR171W, strain sec66, active compounds read low 0.996 | locus YBR229C, strain ROT2, active compounds read low 1.01 | locus YBR231C, strain swc5, active compounds read low 0.984 | locus YBR279W, strain paf1, active compounds read low 1.02 | locus YCL011C, strain gbp2, active compounds read low 0.999 | locus YCL016C, strain dcc1, active compounds read low 1.02 | locus YCL029C, strain bik1, active compounds read low 1.01 | locus YCL061C, strain MRC1, active compounds read low 1.01 | locus YCL069W, strain vba3, active compounds read low 0.991 | locus YCR088W, strain abp1, active compounds read low 1.01 | locus YDL005C, strain med2, active compounds read low 1 | locus YDL035C, strain GPR1, active compounds read low 1.01 | locus YDL040C, strain nat1, active compounds read low 1.01 | locus YDL074C, strain BRE1, active compounds read low 0.986 | locus YDL101C, strain DUN1, active compounds read low 1.01 | locus YDL134C, strain PPH21, active compounds read low 1.02 | locus YDL185W, strain tfp1, active compounds read low 1.01 | locus YDL192W, strain arf1, active compounds read low 1.01 | locus YDR001C, strain nth1, active compounds read low 1 | locus YDR069C, strain doa4, active compounds read low 0.981 | locus YDR101C, strain arx1, active compounds read low 1 | locus YDR137W, strain rgp1, active compounds read low 1.06 | locus YDR150W, strain NUM1, active compounds read low 1 | locus YDR159W, strain sac3, active compounds read low 1.01 | locus YDR162C, strain NBP2, active compounds read low 1 | locus YDR195W, strain ref2 1.01 | locus YDR297W, strain sur2, active compounds read low 1.01 | locus YDR318W, strain mcm21, active compounds read low 1.03 | locus YDR334W, strain swr1, active compounds read low 0.984 | locus YDR335W, strain msn5, active compounds read low 0.999 | locus YDR388W, active compounds read low 1.02 | locus YDR392W, strain spt3, active compounds read low 0.987 | locus YDR502C, strain sam2, active compounds read low 1.02 | locus YEL003W, strain gim4, active compounds read low 0.986 | locus YEL037C, strain rad23, active compounds read low 0.986 | locus YEL061C, strain CIN8 (second series), active compounds read low 0.985 | locus YEL061C, strain CIN8, active compounds read low 1.01 | locus YER015W, strain faa2, active compounds read low 0.99 | locus YER016W, strain bim1, active compounds read low 1 | locus YER110C, active compounds read low 1.02 | locus YER111C, strain swi4, active compounds read low 0.98 | locus YER155C, strain BEM2 (second series), active compounds read low 1 | locus YER155C, strain BEM2, active compounds read low 1.02 | locus YER167W, strain BCK2, active compounds read low 1.02 | locus YFR010W, strain ubp6, active compounds read low 0.953 | locus YGL078C, strain dbp3, active compounds read low 1.01 | locus YGL086W, strain mad1, active compounds read low 0.991 | locus YGL167C, strain pmr1, active compounds read low 1 | locus YGL173C, strain kem1, active compounds read low 0.999 | locus YGL227W, strain vid30, active compounds read low 1 | locus YGL240W, strain doc1, active compounds read low 1.03 | locus YGL248W, strain PDE1, active compounds read low 1.01 | locus YGL253W, strain hxk2, active compounds read low 0.994 | locus YGR135W, strain pre9, active compounds read low 0.998 | locus YGR252W, strain gcn5, active compounds read low 0.958 | locus YHR013C, strain ard1, active compounds read low 1 | locus YHR027C, strain rpn1, active compounds read low 1 | locus YHR030C, strain SLT2, active compounds read low 1.01 and 0.962 | locus YHR079C, strain IRE1 (second series), active compounds read low 1.02 | locus YHR079C, strain IRE1, active compounds read low 0.953 | locus YHR094C, strain hxt1, active compounds read low 1.03 | locus YHR129C, strain ARP1, active compounds read low 0.999 | locus YHR142W, strain chs7, active compounds read low 0.978 | locus YHR200W, strain rpn10, active compounds read low 1.02 | locus YIL066C, strain RNR3, active compounds read low 1.01 | locus YIL073C, strain SPO22, active compounds read low 1.03 | locus YIL125W, strain kgd1, active compounds read low 1.01 | locus YIR030C, strain dcg1, active compounds read low 1.02 | locus YJL092W, strain hpr5, active compounds read low 1 | locus YJL095W, strain BCK1 (second series), active compounds read low 1.01 | locus YJL095W, strain BCK1, active compounds read low 0.994 and 0.971 | locus YJL115W, strain asf1, active compounds read low 1 | locus YJL129C, strain trk1, active compounds read low 0.952 | locus YJL134W, strain LCB3, active compounds read low 1.01 | locus YJL154C, strain vps35, active compounds read low 1 | locus YJL164C, strain tpk1, active compounds read low 1.01 | locus YJL166W, strain qcr8, active compounds read low 1.02 | locus YJL168C, strain set2, active compounds read low 1.02 | locus YJL187C, strain SWE1 (second series), active compounds read low 1.01 | locus YJL187C, strain SWE1, active compounds read low 0.999 | locus YJR043C, strain POL32, active compounds read low 1.02
